# LDHA inh = LDHA (human) enzyme inhibition. P00338. purified LDHA, NADH/diaphorase-resazurin fluorescence; active compounds read low. 480,000 tested, 0.15% active. activity change, % (values are at about 110 or 230 µM); in the data active means activity change below about -30%; inconclusive means mostly about -25% to -30%;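 further: plate controls were DMSO wells for no effect and wells without enzyme for full effect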
#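 Remaining NADH was detected by diaphorase (0.133 mg/mL) converting 37 µM resazurin to fluorescent resorufin, read at 0 and 20 minutes. The preceding 5-minute room-temperature reaction used 2 nM LDHA, 0.2 mM sodium pyruvate and 0.06 mM NADH at pH 7.4.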
# TDP1 cell noCPT = qHTS for Inhibitors of human tyrosyl-DNA phosphodiesterase 1 (TDP1): qHTS in cells in absence of CPT | 420,000 tested, 15% active | Potency, µM (highest dose often 46.2 µM), inactives show top-dose activity change, negative = growth inhibition, hits mostly inhibitors | DT40 Tdp1-/- hTDP1 cells, no CPT, ATP luminescence, 48 h; further: potency means the concentration at half of the fitted maximal effect; nearly all actives have a fitted effect of over 55% in size
#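 Cells were dispensed at 400 per well, compounds added by pin tool, plates incubated ≥48 hr at 37 °C, then CellTiter-Glo added for 30 min at room temperature before luminescence reading. Line: DT40 Tdp1-/- complemented with hTDP1; camptothecin omitted.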
# RORgamma inh = inhibitors of mouse ROR gamma transcriptional activity; P51450; Drosophila S2 Gal4-RORgamma UAS-luciferase reporter, 20 h; Potency, µM (titrated, usually from 53.6 µM), without a hit: top-dose activity change, negative = inhibition, hits mostly inhibitors; 310,000 tested, 5.4% active; AID 2551; further: potency means the concentration at half of the fitted maximal effect; nearly all actives have a fitted effect of over 60% in size
# Target sequence (P51450 whole entry, looked up, the tested form may be a part): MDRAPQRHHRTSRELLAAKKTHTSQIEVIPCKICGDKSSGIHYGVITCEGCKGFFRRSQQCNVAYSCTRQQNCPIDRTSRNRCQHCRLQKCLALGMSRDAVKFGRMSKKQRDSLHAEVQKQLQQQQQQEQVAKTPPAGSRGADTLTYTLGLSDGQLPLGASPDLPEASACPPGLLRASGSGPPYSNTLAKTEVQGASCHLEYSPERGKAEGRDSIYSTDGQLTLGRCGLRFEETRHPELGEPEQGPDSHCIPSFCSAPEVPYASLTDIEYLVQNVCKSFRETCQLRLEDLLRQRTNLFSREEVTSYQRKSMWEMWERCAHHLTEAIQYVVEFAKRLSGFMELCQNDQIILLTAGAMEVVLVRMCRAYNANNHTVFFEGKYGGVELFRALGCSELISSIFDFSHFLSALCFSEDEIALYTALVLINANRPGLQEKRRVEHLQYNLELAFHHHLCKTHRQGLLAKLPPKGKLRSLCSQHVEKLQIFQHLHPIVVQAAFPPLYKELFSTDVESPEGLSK
#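 Using a luciferase readout, inhibitors were identified by reduced reporter activity in Drosophila cells coexpressing a copper-inducible Gal4–ROR gamma fusion and UAS-driven Photinus luciferase, incubated 20 hr after 700 uM copper sulfate.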
# IL-1B inflam inh = blocks inflammasome-driven IL-1 beta release. THP-1 LPS/ATP IL-1B secretion, AlphaLISA, 16 h; active compounds read low. activity change, % at 57.5 µM. 360,000 tested, 4.7% active. AID 743279; in the data active means activity change below about -50%; inconclusive means mostly about -30% to -49%
#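 THP-1 cells pretreated 1 hr with compounds (up to 57.5 uM final), then stimulated with LPS (250 ng/mL final) plus ATP (1.25 mM final); secreted IL-1B measured by AlphaLISA after 16 hr, decreased signal indicating inhibition.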
# TDP1 cell CPT = growth inhibition of DT40 Tdp1-/-;hTDP1 cells with camptothecin (screen for TDP1 inhibitors); chicken DT40 Tdp1-/-;hTDP1 cells + 20 nM CPT, ATP luminescence, 48 h; Potency, µM (highest dose often 46.2 µM), without a hit: at the highest dose activity change, negative = growth inhibition, most hits filed as inhibitors; 420,000 tested, 12% active; further: potency means the concentration at half of the fitted maximal effect; nearly all actives have a fitted effect of over 55% in size
#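 Chicken DT40 Tdp1-/- cells stably complemented with human TDP1 were seeded at 400 cells/well in medium containing 20 nM camptothecin, exposed to pin-transferred compounds, and grown at 37 °C for at least 48 hr. Viability was read as ATP luminescence.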
# Gal4-VP16 FLuc = inhibits Gal4-VP16 luciferase reporter, ROR gamma counter-screen | Drosophila S2 Gal4-VP16 UAS-luciferase, luminescence, 20 h | Potency, µM (titrated, usually from 53.6 µM), for inactives: top-dose activity, negative = inhibition, hits mostly inhibitors | 310,000 tested, 3.5% active | AID 2546;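 further: Gal4-VP16 expression switched on by copper sulfate through the metallothionein promoter; potency means the concentration at half of the fitted maximal effect; nearly all actives have a fitted effect of over 50% in size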
# * marks the source's active call; other numbers are inactive results; ? = inconclusive; · = not tested or not shown. In the library only some 18% were active in any assay of this set; here they are far more common. Unless noted, the call rests on the fitted dose curve; in most records, active means well fitted curve in the direction sought with a large enough effect; inconclusive means small, poorly fitted or top-dose-only effect, or another doubt; inactive means no such curve, though single readings can be large; an effect the other way counts as inactive or inconclusive. Unless noted, on the % scale 0 is the no-effect control and ±100 the full control effect.
SMILES,LDHA inh,TDP1 cell noCPT,RORgamma inh,IL-1B inflam inh,TDP1 cell CPT,Gal4-VP16 FLuc
S=C(c1cn(CCOc2cccc3ccccc23)c2ccccc12)N1CCCC1,-4.4,13µM*,11.2µM*,-6.2,10.3µM*,?
CCNC(=O)CN1CCN(Cc2coc(-c3ccccc3)n2)CC1,11.1,·,·,·,·,·
CCn1c(=O)cc(SCC(=O)N2CCN(c3ccccc3OC)CC2)c2ccccc21,2.4,?,36.2%,-16.1,18.4µM*,0.8%
CCCCc1c(C)nc2cc(-c3ccco3)[nH]n2c1=O,-3.1,?,-9.8%,-95.9*,-0.5%,-5.4%
NCCSC1CC(=O)N(Cc2ccc(F)cc2)C1=O (stereo not given),-7.0,-1.2%,8.5%,6.0,-18.8%,2.1%
C/C=C/Cn1c(SCCCc2ccccc2)nc2c1c(=O)[nH]c(=O)n2C,-0.5,?,25.4%,36.2,?,0.0%
Cc1cc(=O)oc2cc(OCC(=O)NCCC#N)c(Cl)cc12,7.4,·,·,·,·,·
Cc1ccn2cc(C(=O)Nc3ccc4c(c3)OCCO4)nc2c1,0.0,-26.7%,1.26µM*,-89.1*,-23.7%,4.47µM*
O=C1CN(C(=O)c2cc(=O)[nH]c3ccccc23)CCN1,18.2,·,·,·,·,·
CC(=O)N1C=Cc2ccccc2C1CC(=O)Nc1cccc(S(=O)(=O)N2CCOCC2)c1 (stereo not given),15.0,·,·,·,·,·
c1ccc(-c2n[nH]c3c2CCC3)cc1,-5.6,-10.6%,12.6µM*,-5.8,2.9%,-21.2%
CCCCOc1ccc(NC(=O)CSc2cccc3cccnc23)cc1,-2.0,?,?,7.1,?,?
O=C(Nc1cccc(C(F)(F)F)c1)Nc1ccc2snnc2c1,-0.2,5.17µM*,·,·,3.66µM*,·
COc1ccc(N(CC(=O)Nc2ccc(F)c(F)c2)S(=O)(=O)c2c(C)nn(C)c2C)cc1,-6.0,·,·,·,·,·
Cc1nc2ccc(NS(=O)(=O)c3cccs3)cc2s1,-20.5,·,·,·,·,·
COc1ccc(-c2sc3ccccc3c2/C=C/c2ccncc2)cc1,0.1,16.4µM*,·,-4.2,?,·
Cc1ccc(F)c(Nc2ncnc3c2oc2ccccc23)c1,5.9,·,·,·,·,·
COc1ccc(CNCCC(c2ccc(F)cc2)c2ccc(OC(C)C)cc2)cc1OC (stereo not given),2.4,14.6µM*,?,-96.0*,16.4µM*,?
CCCCC1CCC(C(=O)NNC(=O)c2ccc(Br)cc2)CC1 (stereo not given),4.3,·,·,·,·,·
COCCNC(=S)N(CCc1c(C)[nH]c2ccc(C)cc12)Cc1cc(OC)c(OC)c(OC)c1,2.4,?,-4.7%,-7.2,18.4µM*,3.1%
COC1(OC)C(/C=C/c2ccc(Cl)cc2)C(C#N)(C#N)C1(OC)OC (stereo not given),-1.8,8.2µM*,?,-101.5*,8.2µM*,?
Cc1ccc(N=C2NN=C(c3cc(C)n(CC4CCCO4)c3C)CS2)cc1 (stereo not given),-5.3,·,·,·,·,·
O=C(N/N=C/c1ccc(C(F)(F)F)cc1)c1cccs1,9.1,·,·,·,·,·
COc1ccc(CNC(=O)c2csc(NC3CC3)n2)cc1,-14.3,·,·,·,·,·
CCOc1ccc(NC(=O)CSc2nc3c(oc4ccccc43)c(=O)n2CCOC)cc1,-9.1,-13.1%,·,·,-29.8%,·
C[C@H]1COC(=O)[C@H](CC(=O)OC(C)(C)C)C/C=C\C[C@@H](CC(=O)N(CCO)Cc2ccccc2)C(=O)N1,-3.0,?,·,17.7,?,·
O=C(O)c1ccc(NC(=S)NC(=O)c2cccnc2)cc1,-2.5,-10.5%,?,18.2,?,-22.6%
Cc1ccc(NC(=O)CSc2nc3ccccc3c3nc(CCc4c(C)n[nH]c4C)nn23)cc1F,-5.0,6.51µM*,?,-5.8,7.31µM*,?

# Screens as filed in PubChem BioAssay.
